Measured values from the supplement of paper PMC8540655.
Values without a mark were called inactive.

System: Aedes aegypti larvae
Assay: larval motility relative to same well at 0 h (fraction); higher = more motile (less active compound), active = 0.4 or less
Conditions: 10 µM; 2 h
Description: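 MMV Pandemic Response Box compounds were tested at 10 µM (1% v/v DMSO) on Aedes aegypti larvae (18-24 h after hatching, about 10 per well, 96-well plates). Motility was quantified with INVAPP (200-frame movies) at 0, 2 and 24 h. Each well's motility was divided by its own 0 h score, and the median of 3 independent screens is reported.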

Row | SMILES | larval motility
1 | C[C@H]1[C@@H](c2cccc(C(F)(F)F)c2)OC(=O)N1C(=O)NCc1cncc2ccccc12 | 0.716
2 | O=C(NO)C1(CS(=O)(=O)c2ccc(Oc3ccc(Cl)cc3)cc2)CCOCC1 | 0.471
3 | Cc1cc(NS(=O)(=O)c2ccc(-c3ccc(F)cc3F)cc2)no1 | 0.769
4 | CC(N)C(=O)NC(CCCCN)C(=O)NC(CCCNC(=N)N)C(=O)NC(Cc1c[nH]cn1)C(=O)NC(Cc1c[nH]cn1)C(=O)NCC(=O)NC(Cc1ccc(O)cc1)C(=O)NC(CCCCN)C(=O)NC(CCCNC(=N)N)C(=O)NC(CCCCN)C(=O)NC(Cc1ccccc1)C(=O)NC(Cc1c[nH]cn1)C(N)=O (stereo not given) | 0.858
5 | CCCCCc1ccc(C(=O)NCCn2cc(CCCCCc3cnc(N)[nH]3)nn2)cc1 | 0.643
6 | Cc1nc(Nc2ccc(F)cc2)nc(N2CCc3ccccc3C2C)c1C (stereo not given) | 0.774
7 | CCOC(=O)/C=C/[C@H](C[C@@H]1CCNC1=O)NC(=O)[C@@H](CC(=O)[C@@H](NC(=O)c1cc(C)on1)C(C)C)Cc1ccc(F)cc1 | 1.26
8 | CCc1cc(CCC(=O)Nc2ccccc2O)c(=O)[nH]c1C | 0.689
9 | CCCCOC(=O)Nc1cc2nc(C3CCCCC3)[nH]c2cc1N(CC)CC | 0.544
10 | O=C(CP(=O)(O)O)NCCc1cccc(Oc2ccccc2)c1 | 2.12
11 | O[C@@](Cn1cnnn1)(c1ccc(F)cc1F)C(F)(F)c1ccc(-c2ccc(OCC(F)(F)F)cc2)cn1 | 0.718
12 | CC1=C(/C=C/C(C)=C/C=C/C(C)=C/C(=O)Nc2ccc(O)cc2)C(C)(C)CCC1 | 0.95
13 | O=C(N[C@H](CCS)C(=O)N[C@H](Cc1ccccc1)C(=O)O)c1cc2ccccc2[nH]1 | 1.47
14 | Nc1nc(Nc2ccc3nc(-c4ccc(F)cc4)cc(N)c3c2)cc(-c2ccccc2)n1 | 0.547
15 | CN1c2ccc(Cl)cc2N(c2ccccc2)C(=O)c2cn(Cc3ccc(CN4CCOCC4)cc3)nc21 | 0.674
16 | Nc1nc(O)c2ncn(COCCO)c2n1 | 0.732
17 | O=C(CSc1nnc(Br)n1-c1ccc(C2CC2)c2ccccc12)Nc1ccc(C(=O)O)cc1Cl | 0.815
18 | Cc1ccn2c(C(=O)NCc3ccccc3)c(C)nc2c1 | 1.47
19 | Cc1nc(-c2ccc(C3N(C)c4ccc(F)cc4C(=O)N3c3ccccc3)s2)cs1 (stereo not given) | 0.613
20 | Nc1nc(-c2ccccc2)nc2[nH]nc(Nc3ccc(C(F)(F)F)cc3)c12 | 0.791

Same assay, conditions: 10 µM; 24 h

Row | SMILES | larval motility
21 | C[C@H]1[C@@H](c2cccc(C(F)(F)F)c2)OC(=O)N1C(=O)NCc1cncc2ccccc12 | 0.359 (active)
22 | O=C(NO)C1(CS(=O)(=O)c2ccc(Oc3ccc(Cl)cc3)cc2)CCOCC1 | 1.04
23 | Cc1cc(NS(=O)(=O)c2ccc(-c3ccc(F)cc3F)cc2)no1 | 0.77
24 | CC(N)C(=O)NC(CCCCN)C(=O)NC(CCCNC(=N)N)C(=O)NC(Cc1c[nH]cn1)C(=O)NC(Cc1c[nH]cn1)C(=O)NCC(=O)NC(Cc1ccc(O)cc1)C(=O)NC(CCCCN)C(=O)NC(CCCNC(=N)N)C(=O)NC(CCCCN)C(=O)NC(Cc1ccccc1)C(=O)NC(Cc1c[nH]cn1)C(N)=O (stereo not given) | 1.19
25 | CCCCCc1ccc(C(=O)NCCn2cc(CCCCCc3cnc(N)[nH]3)nn2)cc1 | 0.914
26 | Cc1nc(Nc2ccc(F)cc2)nc(N2CCc3ccccc3C2C)c1C (stereo not given) | 0.644
27 | CCOC(=O)/C=C/[C@H](C[C@@H]1CCNC1=O)NC(=O)[C@@H](CC(=O)[C@@H](NC(=O)c1cc(C)on1)C(C)C)Cc1ccc(F)cc1 | 1.09
28 | CCc1cc(CCC(=O)Nc2ccccc2O)c(=O)[nH]c1C | 0.991
29 | CCCCOC(=O)Nc1cc2nc(C3CCCCC3)[nH]c2cc1N(CC)CC | 0.594
30 | O=C(CP(=O)(O)O)NCCc1cccc(Oc2ccccc2)c1 | 1.06
31 | O[C@@](Cn1cnnn1)(c1ccc(F)cc1F)C(F)(F)c1ccc(-c2ccc(OCC(F)(F)F)cc2)cn1 | 0.564
32 | CC1=C(/C=C/C(C)=C/C=C/C(C)=C/C(=O)Nc2ccc(O)cc2)C(C)(C)CCC1 | 0.595
33 | O=C(N[C@H](CCS)C(=O)N[C@H](Cc1ccccc1)C(=O)O)c1cc2ccccc2[nH]1 | 1.56
34 | Nc1nc(Nc2ccc3nc(-c4ccc(F)cc4)cc(N)c3c2)cc(-c2ccccc2)n1 | 0.261 (active)
35 | CN1c2ccc(Cl)cc2N(c2ccccc2)C(=O)c2cn(Cc3ccc(CN4CCOCC4)cc3)nc21 | 0.985
36 | Nc1nc(O)c2ncn(COCCO)c2n1 | 0.823
37 | O=C(CSc1nnc(Br)n1-c1ccc(C2CC2)c2ccccc12)Nc1ccc(C(=O)O)cc1Cl | 0.894
38 | Cc1ccn2c(C(=O)NCc3ccccc3)c(C)nc2c1 | 2.35
39 | Cc1nc(-c2ccc(C3N(C)c4ccc(F)cc4C(=O)N3c3ccccc3)s2)cs1 (stereo not given) | 0.822
40 | Nc1nc(-c2ccccc2)nc2[nH]nc(Nc3ccc(C(F)(F)F)cc3)c12 | 0.591
